Reference: article PMC7862700, “An all-to-all approach to the identification of sequence-specific readers for epigenetic DNA modifications on cytosine”

What was measured:
Test in all cases: DAPPL (digital affinity profiling via proximity ligation, sequencing); 10 mM Tris-HCl pH 7.5, 50 mM NaCl, 1 mM DTT, 4% glycerol, room temperature, 30 min; GST-TFs on glutathione beads, 16-mer random dsDNA library, 0.1% formaldehyde crosslink after washing; high values mean tight binding
Details in all cases: protein: recombinant; tags: N-terminal GST; dsDNA, one strand shown
FLI1 = target: T1, FLI1 (Homo sapiens, UniProt Q01543 1-452)
T1 sequence: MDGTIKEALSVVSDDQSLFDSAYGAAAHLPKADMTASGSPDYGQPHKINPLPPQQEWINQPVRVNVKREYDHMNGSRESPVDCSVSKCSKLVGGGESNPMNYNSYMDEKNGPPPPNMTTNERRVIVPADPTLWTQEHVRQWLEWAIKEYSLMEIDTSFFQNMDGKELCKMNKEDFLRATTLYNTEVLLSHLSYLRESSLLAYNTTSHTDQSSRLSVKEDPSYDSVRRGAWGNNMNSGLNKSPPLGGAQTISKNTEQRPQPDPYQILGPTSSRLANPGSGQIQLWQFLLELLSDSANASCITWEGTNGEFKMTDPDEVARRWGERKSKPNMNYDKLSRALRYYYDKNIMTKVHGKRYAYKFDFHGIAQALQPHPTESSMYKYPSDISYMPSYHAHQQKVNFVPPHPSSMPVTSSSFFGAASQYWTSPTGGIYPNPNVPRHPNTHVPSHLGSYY
How it was run: (§1)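 The binding signal reported is, for every hexamer, its read frequency for a factor over its read frequency for the tag-only sample. Reads came from pools of yeast-expressed, GST-fused human transcription factors on glutathione beads, barcoded with DNA and mixed with that sample, which were incubated with 200 nmole of a random double-stranded 16-mer DNA library in Tris/NaCl/DTT/glycerol buffer at room temperature for 30 min. After washing, the pools were crosslinked with 0.1% formaldehyde, proximity-ligated with BsaI/T4 ligase for 1 h at 37 °C, PCR-amplified and sequenced on an Illumina NextSeq500.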

ELK1 = target: T2, ELK1 (Homo sapiens, UniProt P19419 1-428)
T2 sequence: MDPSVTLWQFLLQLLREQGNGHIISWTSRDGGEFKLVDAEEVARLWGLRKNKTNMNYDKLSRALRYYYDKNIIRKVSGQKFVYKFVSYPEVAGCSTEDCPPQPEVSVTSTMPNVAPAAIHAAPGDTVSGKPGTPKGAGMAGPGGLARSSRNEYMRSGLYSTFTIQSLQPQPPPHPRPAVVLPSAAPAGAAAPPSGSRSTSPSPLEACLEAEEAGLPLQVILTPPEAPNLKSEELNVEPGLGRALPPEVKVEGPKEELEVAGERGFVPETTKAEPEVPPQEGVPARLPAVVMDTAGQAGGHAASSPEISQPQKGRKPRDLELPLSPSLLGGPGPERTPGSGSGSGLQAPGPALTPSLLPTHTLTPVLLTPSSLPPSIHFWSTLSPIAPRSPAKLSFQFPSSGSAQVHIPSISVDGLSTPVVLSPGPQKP
How it was run: as §1

GABPA = target: T3, GABPA (Homo sapiens, UniProt Q06546 1-454)
T3 sequence: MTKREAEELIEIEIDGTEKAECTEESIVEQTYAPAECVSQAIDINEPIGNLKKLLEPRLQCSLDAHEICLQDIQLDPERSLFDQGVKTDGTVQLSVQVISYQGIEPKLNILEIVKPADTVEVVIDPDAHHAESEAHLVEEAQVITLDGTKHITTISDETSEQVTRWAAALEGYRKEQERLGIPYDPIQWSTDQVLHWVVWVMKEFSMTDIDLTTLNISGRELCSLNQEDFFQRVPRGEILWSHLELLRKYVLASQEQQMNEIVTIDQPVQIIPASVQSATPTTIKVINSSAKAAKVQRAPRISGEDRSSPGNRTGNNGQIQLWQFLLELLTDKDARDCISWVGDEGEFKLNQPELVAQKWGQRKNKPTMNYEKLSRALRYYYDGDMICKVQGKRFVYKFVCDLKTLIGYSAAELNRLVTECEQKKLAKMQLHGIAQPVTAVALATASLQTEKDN
How it was run: as §1

ERG = target: T4, ERG (Homo sapiens, UniProt P11308 1-479)
T4 sequence: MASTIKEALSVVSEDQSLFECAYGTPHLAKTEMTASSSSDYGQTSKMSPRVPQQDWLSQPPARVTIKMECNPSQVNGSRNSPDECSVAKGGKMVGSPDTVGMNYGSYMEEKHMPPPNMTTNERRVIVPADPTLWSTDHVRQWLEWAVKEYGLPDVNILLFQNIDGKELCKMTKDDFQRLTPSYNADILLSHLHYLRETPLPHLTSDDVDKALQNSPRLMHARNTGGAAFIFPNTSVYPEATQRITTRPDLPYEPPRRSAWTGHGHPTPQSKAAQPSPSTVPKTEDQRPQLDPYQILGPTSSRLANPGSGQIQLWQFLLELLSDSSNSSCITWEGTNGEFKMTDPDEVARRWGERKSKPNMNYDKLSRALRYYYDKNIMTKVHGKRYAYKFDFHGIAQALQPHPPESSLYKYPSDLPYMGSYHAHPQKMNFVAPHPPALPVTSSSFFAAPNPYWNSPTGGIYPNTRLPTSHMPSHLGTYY
How it was run: as §1

ELF1 = ELF1 (Homo sapiens, UniProt P32519 1-619)
ELF1, sequence (P32519 whole entry): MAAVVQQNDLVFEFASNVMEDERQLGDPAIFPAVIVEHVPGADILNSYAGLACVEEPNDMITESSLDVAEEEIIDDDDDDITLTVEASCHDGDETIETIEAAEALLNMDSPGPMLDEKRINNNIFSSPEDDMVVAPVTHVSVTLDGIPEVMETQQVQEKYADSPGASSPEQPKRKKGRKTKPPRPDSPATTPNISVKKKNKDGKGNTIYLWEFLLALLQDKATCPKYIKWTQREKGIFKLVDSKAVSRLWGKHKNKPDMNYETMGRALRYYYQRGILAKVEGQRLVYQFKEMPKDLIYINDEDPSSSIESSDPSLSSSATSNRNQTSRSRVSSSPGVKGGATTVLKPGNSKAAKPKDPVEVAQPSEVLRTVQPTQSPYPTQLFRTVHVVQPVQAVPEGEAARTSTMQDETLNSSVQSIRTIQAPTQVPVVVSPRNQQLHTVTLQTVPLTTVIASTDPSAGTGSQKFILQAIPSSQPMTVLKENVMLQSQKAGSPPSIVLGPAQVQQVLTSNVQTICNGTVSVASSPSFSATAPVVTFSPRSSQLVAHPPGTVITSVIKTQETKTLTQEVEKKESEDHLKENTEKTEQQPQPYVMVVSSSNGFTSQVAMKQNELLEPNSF
How it was run: as §1

EHF = target: T5, EHF (Homo sapiens, UniProt Q9NZC4 1-300)
T5 sequence: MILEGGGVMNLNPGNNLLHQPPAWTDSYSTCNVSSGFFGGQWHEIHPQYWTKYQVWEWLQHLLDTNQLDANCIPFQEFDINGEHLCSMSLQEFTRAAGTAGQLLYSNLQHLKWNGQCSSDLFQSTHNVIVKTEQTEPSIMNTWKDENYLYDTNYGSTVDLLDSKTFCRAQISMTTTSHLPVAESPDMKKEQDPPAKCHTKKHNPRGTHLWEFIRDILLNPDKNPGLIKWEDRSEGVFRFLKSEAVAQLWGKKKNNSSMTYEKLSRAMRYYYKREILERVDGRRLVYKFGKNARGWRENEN
How it was run: as §1

SPI1 = SPI1 (Homo sapiens, UniProt P17947 1-270)
How it was run: as §1

SPIB = SPIB (Homo sapiens, UniProt Q01892 1-262)
SPIB, sequence (Q01892 whole entry): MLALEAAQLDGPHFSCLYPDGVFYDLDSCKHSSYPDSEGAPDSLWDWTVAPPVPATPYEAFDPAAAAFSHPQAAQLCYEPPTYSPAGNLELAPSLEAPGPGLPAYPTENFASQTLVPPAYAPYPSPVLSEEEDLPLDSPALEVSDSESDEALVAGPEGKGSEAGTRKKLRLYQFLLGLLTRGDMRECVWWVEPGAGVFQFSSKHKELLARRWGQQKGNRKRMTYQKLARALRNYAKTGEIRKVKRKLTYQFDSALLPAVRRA
How it was run: as §1

ELK3 = target: T6, ELK3 (Homo sapiens, UniProt P41970 1-407)
T6 sequence: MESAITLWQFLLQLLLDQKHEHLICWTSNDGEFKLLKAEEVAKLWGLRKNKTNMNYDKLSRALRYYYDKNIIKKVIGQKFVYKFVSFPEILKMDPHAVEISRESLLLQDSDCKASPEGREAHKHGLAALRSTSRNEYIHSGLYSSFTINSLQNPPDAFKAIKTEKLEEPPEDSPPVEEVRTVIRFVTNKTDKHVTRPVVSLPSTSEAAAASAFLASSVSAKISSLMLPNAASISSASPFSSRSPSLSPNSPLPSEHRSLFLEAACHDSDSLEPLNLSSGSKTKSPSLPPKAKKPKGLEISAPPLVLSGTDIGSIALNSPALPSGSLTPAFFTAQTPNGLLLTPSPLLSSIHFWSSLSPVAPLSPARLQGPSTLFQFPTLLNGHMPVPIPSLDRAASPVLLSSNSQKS
How it was run: as §1

## TTCTCC
FLI1
  binding signal: 1.42 fold enrichment (6-mer frequency, TF over GST control)
ELK1
  binding signal: 1.45 fold enrichment (6-mer frequency, TF over GST control)
GABPA
  binding signal: 1.6 fold enrichment (6-mer frequency, TF over GST control)
ERG
  binding signal: 1.43 fold enrichment (6-mer frequency, TF over GST control)
ELF1
  binding signal: 1.56 fold enrichment (6-mer frequency, TF over GST control)
EHF
  binding signal: 1.62 fold enrichment (6-mer frequency, TF over GST control)
SPI1
  binding signal: 1.63 fold enrichment (6-mer frequency, TF over GST control)
SPIB
  binding signal: 1.61 fold enrichment (6-mer frequency, TF over GST control)
ELK3
  binding signal: 1.6 fold enrichment (6-mer frequency, TF over GST control)

## CTGGAA
FLI1
  binding signal: 1.22 fold enrichment (6-mer frequency, TF over GST control)
ELK1
  binding signal: 1.25 fold enrichment (6-mer frequency, TF over GST control)
GABPA
  binding signal: 1.33 fold enrichment (6-mer frequency, TF over GST control)
ERG
  binding signal: 1.27 fold enrichment (6-mer frequency, TF over GST control)
ELF1
  binding signal: 1.19 fold enrichment (6-mer frequency, TF over GST control)
EHF
  binding signal: 1.2 fold enrichment (6-mer frequency, TF over GST control)
SPI1
  binding signal: 1.26 fold enrichment (6-mer frequency, TF over GST control)
SPIB
  binding signal: 1.31 fold enrichment (6-mer frequency, TF over GST control)
ELK3
  binding signal: 1.31 fold enrichment (6-mer frequency, TF over GST control)

## TCCGAA
FLI1
  binding signal: 1.35 fold enrichment (6-mer frequency, TF over GST control)
ELK1
  binding signal: 1.28 fold enrichment (6-mer frequency, TF over GST control)
GABPA
  binding signal: 1.37 fold enrichment (6-mer frequency, TF over GST control)
ERG
  binding signal: 1.3 fold enrichment (6-mer frequency, TF over GST control)
ELF1
  binding signal: 1.23 fold enrichment (6-mer frequency, TF over GST control)
EHF
  binding signal: 1.41 fold enrichment (6-mer frequency, TF over GST control)
SPI1
  binding signal: 1.25 fold enrichment (6-mer frequency, TF over GST control)
SPIB
  binding signal: 1.44 fold enrichment (6-mer frequency, TF over GST control)
ELK3
  binding signal: 1.18 fold enrichment (6-mer frequency, TF over GST control)

## TCACAC
FLI1
  binding signal: 1.31 fold enrichment (6-mer frequency, TF over GST control)
ELK1
  binding signal: 1.19 fold enrichment (6-mer frequency, TF over GST control)
GABPA
  binding signal: 1.34 fold enrichment (6-mer frequency, TF over GST control)
ERG
  binding signal: 1.31 fold enrichment (6-mer frequency, TF over GST control)
ELF1
  binding signal: 1.32 fold enrichment (6-mer frequency, TF over GST control)
EHF
  binding signal: 1.3 fold enrichment (6-mer frequency, TF over GST control)
SPI1
  binding signal: 1.23 fold enrichment (6-mer frequency, TF over GST control)
SPIB
  binding signal: 1.29 fold enrichment (6-mer frequency, TF over GST control)
ELK3
  binding signal: 1.46 fold enrichment (6-mer frequency, TF over GST control)

## GTTCTT
FLI1
  binding signal: 1.19 fold enrichment (6-mer frequency, TF over GST control)
ELK1
  binding signal: 1.22 fold enrichment (6-mer frequency, TF over GST control)
GABPA
  binding signal: 1.09 fold enrichment (6-mer frequency, TF over GST control)
ERG
  binding signal: 1.19 fold enrichment (6-mer frequency, TF over GST control)
ELF1
  binding signal: 1.18 fold enrichment (6-mer frequency, TF over GST control)
EHF
  binding signal: 1.08 fold enrichment (6-mer frequency, TF over GST control)
SPI1
  binding signal: 1.09 fold enrichment (6-mer frequency, TF over GST control)
SPIB
  binding signal: 1.17 fold enrichment (6-mer frequency, TF over GST control)
ELK3
  binding signal: 1.35 fold enrichment (6-mer frequency, TF over GST control)

## TATTAT
FLI1
  binding signal: 1.3 fold enrichment (6-mer frequency, TF over GST control)
ELK1
  binding signal: 1.27 fold enrichment (6-mer frequency, TF over GST control)
GABPA
  binding signal: 1.21 fold enrichment (6-mer frequency, TF over GST control)
ERG
  binding signal: 1.25 fold enrichment (6-mer frequency, TF over GST control)
ELF1
  binding signal: 1.25 fold enrichment (6-mer frequency, TF over GST control)
EHF
  binding signal: 1.25 fold enrichment (6-mer frequency, TF over GST control)
SPI1
  binding signal: 1.2 fold enrichment (6-mer frequency, TF over GST control)
SPIB
  binding signal: 1.24 fold enrichment (6-mer frequency, TF over GST control)
ELK3
  binding signal: 1.12 fold enrichment (6-mer frequency, TF over GST control)

## TAATCA
FLI1
  binding signal: 1.17 fold enrichment (6-mer frequency, TF over GST control)
ELK1
  binding signal: 1.14 fold enrichment (6-mer frequency, TF over GST control)
GABPA
  binding signal: 1.25 fold enrichment (6-mer frequency, TF over GST control)
ERG
  binding signal: 1.07 fold enrichment (6-mer frequency, TF over GST control)
ELF1
  binding signal: 1.16 fold enrichment (6-mer frequency, TF over GST control)
EHF
  binding signal: 1.08 fold enrichment (6-mer frequency, TF over GST control)
SPI1
  binding signal: 1.07 fold enrichment (6-mer frequency, TF over GST control)
SPIB
  binding signal: 1.16 fold enrichment (6-mer frequency, TF over GST control)
ELK3
  binding signal: 1.09 fold enrichment (6-mer frequency, TF over GST control)
